KAT2A inh: inhibitors of human GCN5L2 histone acetyltransferase. GCN5L2 HAT assay, ThioGlo1 CoA-SH fluorescence. Q92830. Potency, µM (series often up to 58.9 µM), without a hit: at the highest dose activity change, negative = inhibition, hits mostly inhibitors. 0.21% of 390,000 active
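GCN5L2 (20nM final) in 50mM HEPES, 0.1mM EDTA pH 7.5, 0.01% Tween-20 was preincubated 15 min at room temperature with compound, then given ThioGlo1 (50uM), H3(1-25) peptide (75uM) and acetyl-CoA (70uM); CoA-thiol fluorescence (Ex340/Em540) was read at 0 and 20 min.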
TrxR1 inh: inhibitors of rat thioredoxin reductase 1 | AID 588453 | O89049 | recombinant rTrxR1, NADPH fluorescence consumption, selenite substrate | Potency, µM (highest dose often 114 µM), without a hit: top-dose activity change, negative = inhibition, hits mostly inhibitors | 1% of 390,000 active; note: nearly all actives have a fitted effect of over 65% in size
Target sequence (O89049 whole entry, looked up): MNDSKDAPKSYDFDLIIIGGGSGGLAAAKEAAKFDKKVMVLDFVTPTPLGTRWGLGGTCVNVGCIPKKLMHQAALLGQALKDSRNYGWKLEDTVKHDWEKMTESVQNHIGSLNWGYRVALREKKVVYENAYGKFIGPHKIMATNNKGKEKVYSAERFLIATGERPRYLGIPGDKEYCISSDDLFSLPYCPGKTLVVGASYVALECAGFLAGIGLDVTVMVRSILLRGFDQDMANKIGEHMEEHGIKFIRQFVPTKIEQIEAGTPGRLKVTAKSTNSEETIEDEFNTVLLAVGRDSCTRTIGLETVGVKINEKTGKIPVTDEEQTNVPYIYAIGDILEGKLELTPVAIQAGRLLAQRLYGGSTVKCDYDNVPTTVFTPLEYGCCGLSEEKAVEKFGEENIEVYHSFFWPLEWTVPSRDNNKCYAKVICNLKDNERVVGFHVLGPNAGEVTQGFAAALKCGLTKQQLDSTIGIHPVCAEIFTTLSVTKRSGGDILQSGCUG
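Rat TrxR1 (90 nM in the dispensed reagent) was pre-reduced with 400 uM NADPH for 5 min at room temperature, then incubated with compound for 15 min. After 400 uM selenite was added, NADPH fluorescence (Ex 340/Em 450 nm) was followed for 8 min.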
TrxR1 substrate: is turned over as a substrate by rat TrxR1. O89049. purified TrxR1 substrate turnover, NADPH consumption readout. Potency, µM (top dose mostly 114 µM), for the others: at the highest dose activity change, negative = substrate turnover. 0.01% of 390,000 active; note: nearly all actives have a fitted effect of over 50% in size
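Rat TrxR1, dispensed at 90 nM, was prereduced with 400 uM NADPH (final) for 5 min at ~22 deg C, then incubated with compound 15 min before 400 uM selenite. A first-read NADPH fluorescence drop versus no-compound background flagged substrates.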
VDR inh: inhibitors of human vitamin D receptor | P11473 | VDR-SRC2-3 peptide fluorescence polarization, 2 h | Potency, µM, for inactives: max response, negative = inhibition, actives largely listed as inhibitors | 0.93% of 400,000 active | AID 504847
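Measured by FP: displacement of SRC2-3 coactivator peptide from VDR by library compounds, following a two-hour ambient incubation.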
Numbers without * were called inactive; i = inactive; ? = inconclusive; . = not tested or not shown; [ ] = another dose, or the depositor's remark. Rows were chosen to be rich in hits. Some 1.8% of all compounds tested hit in one or more screens of this group. Calls come from the whole dose curve; as a rule, active = well fitted curve in the direction sought with a large enough effect; inconclusive = small, poorly fitted or top-dose-only effect, or another doubt; inactive = no such curve, though single readings can be large; an effect the other way counts as inactive or inconclusive. % is set by controls: 0 for no effect and ±100 for the full control effect; potency is the fitted concentration of half-maximal effect.

SMILES	KAT2A inh	TrxR1 inh	TrxR1 substrate	VDR inh
CCOC(=O)CSc1nnc(NCC(=O)OC)c(=O)[nH]1	9%	10µM*	3%	40µM*
O=C(NC(=S)Nc1ccc(S(=O)(=O)N2CCCCC2)cc1)c1ccccc1	-22%	11µM*	3%[57.1 µM]	4%
CCOC(=O)C(C(=O)OCC)C(C(=O)OCC)N1CCOCC1 (configuration not stated)	-9%	1.3µM*	6%	40µM*
CN1CCN(CC(=O)c2cc(C(C)(C)C)c(O)c(C(C)(C)C)c2)CC1	0%	13%[57.1 µM]	-12%	71µM*
O=C(CCN1CCC2CCC(C2)C1)c1ccc(F)cc1 (configuration not stated)	.	1.6µM*	7%[11.4 µM]	?
O=C(Nc1ccc(OC(F)(F)F)cc1)c1noc2c1CCCC2	3%	21%	2%	1%
CC[C@H](Cc1c(I)cc(I)c(N)c1I)C(=O)O	-12%[21.4 µM]	.	.	?
O=C(C#Cc1ccccc1)c1ccc([N+](=O)[O-])cc1	0%	?	16%[57.1 µM]	14µM*
Cc1cc(C)cc(-n2cccc2/C=C2/C(=N)N3C(=NC2=O)SN=C3S(C)(=O)=O)c1	?	0%[57.1 µM]	6%[57.1 µM]	?
N=c1nc(-c2ccccc2)n(-c2ccccc2)s1	.	?	-9%	13µM*
CC(=C\c1ccccc1)/C=C1/SC(=S)N(C(C(=O)O)C(C)C)C1=O (configuration not stated)	?	8%	-7%	?
CN(Cc1ccco1)c1ncncc1-c1ccccc1C(F)(F)F	-2%	.	.	50µM*
COc1ccc(-n2c(=O)c(-c3ccc(Cl)cc3)nc3cnc(N4CCOCC4)nc32)cc1	-13%	.	.	40µM*
O=C(c1ccncc1)N1CCC2(CC1)CN(c1ccncc1)C2	0%	.	.	-2%
CCCCC(=O)N(Cc1ccc(-c2ccccc2-c2nn[nH]n2)cc1)C(C(=O)O)C(C)C (configuration not stated)	-14%	.	.	-10%
CC(C)(C)n1ncc2c(=O)n(Cc3cccc(-c4ccccc4)c3)cnc21	.	2%	-3%	.
Clc1nnc(N/N=C/c2ccccc2)c2ccccc12	-6%[0.501 µM]	7%[57.1 µM]	3%[57.1 µM]	15%
O=C(c1ccco1)N1CCN(Cc2csc(-c3ccccc3Cl)n2)CC1	-7%	71µM*	1%	-15%
COC(=O)c1c(NC(=O)COC(=O)c2ccc(Cl)cc2[N+](=O)[O-])sc2c1CCCCC2	28µM*	-15%	-11%	1%
CC(=C\c1ccccc1)/C=C1/SC(=S)N(CCCC(=O)O)C1=O	1%	14%[57.1 µM]	-11%	79µM*
CC(=O)Nc1cccc(C(=O)/C=C/c2ccc(/C=C/C(=O)c3cccc(NC(C)=O)c3)cc2)c1	5%	.	.	.
O=c1c(C(c2ccc(Cl)cc2)c2c(O)nc3n(c2=O)CCCS3)c(O)nc2n1CCCS2	-5%	?	2%	15%
O=c1cc(C23CC4CC(CC(C4)C2)C3)[nH][nH]1	.	14µM*	9%	-9%
COC(=O)C1Cc2ccccc2CN1C(=O)CCl (configuration not stated)	-7%	14µM*	7%[57.1 µM]	7%
CCN(CC)S(=O)(=O)c1ccc(N2CCCCC2)c(NC(=O)/C=C/c2ccc(OC)c(OC)c2)c1	-9%	-5%	-2%	-8%
SMILES	KAT2A inh	TrxR1 inh	TrxR1 substrate	VDR inh
CCn1c(SC(C)C(=O)Nc2ccc(C)cc2)nnc1-c1ccccc1 (configuration not stated)	.	37%	15%	.
Cc1ccc(S(=O)(=O)Cc2ccc(C(=O)O)o2)cc1	-8%	25µM*	0%	-15%
CCc1cccc2c(C(O)c3c[nH]c4ccccc34)c[nH]c12 (configuration not stated)	.	1%	-2%	.
CN(Cc1ccco1)c1nc(-c2cccnc2)nc2ccccc12	-23%	.	.	32µM*
CNc1c([N+](=O)[O-])ncn1C	1%	9%[57.1 µM]	7%[57.1 µM]	1%
CC1(C)C2CCC1(C)C(OC(=O)C[n+]1ccccc1)C2 (configuration not stated)	0%	6%	4%	22µM*
COc1cccc(C2CC(=O)N3CN(C4CCCCC4)CSC3=C2C#N)c1 (configuration not stated)	?	-8%	-4%	?
CN(C(=O)COC(=O)c1ccccc1OCC(=O)Nc1ccc(Br)cc1)c1ccccc1	.	30%	6%	.
Cn1c(=O)[nH]c(=O)c2c1nc(Br)n2CCC(=O)c1ccccc1	-3%	18µM*	5%[57.1 µM]	-2%
O=C(COC(=O)Cc1cccc(C(F)(F)F)c1)NCc1ccco1	-9%	35µM*	-5%	-6%
CC1CCN(c2ccc(NC(=S)NC(=O)c3ccco3)cc2)CC1	22µM*	-30%	-7%	-7%
CC(C)=CCC/C(C)=C/CC/C(C)=C/CCC1(C)CCc2cc(O)ccc2O1 (configuration not stated)	.	2%	-3%	.
CCOC(=O)c1c(C)nsc1NC(=O)c1ccco1	1%	7%	0%	15%
C/C(=N/NS(=O)(=O)c1ccc(Cl)cc1)c1ccncc1	2%	25µM*	2%	-19%
COc1ccc(/C=C2\CCCc3c2nc2ccccc2c3C(=O)OCC(=O)c2c(N)n(C)c(=O)n(C)c2=O)cc1	-10%	.	.	.
O=C(NCCc1ccccc1)c1ccc(Cn2c(SCc3ccccc3)nc3cccnc32)cc1	-11%	9%	4%	10%
CN(C)CCCNC(=O)C1CCNCC1	-23%	71µM*	-6%	0%
COc1ccc2c(c1)OC/C(=C/c1ccc(OC)c(OC)c1)C2=O	-8%	.	.	22µM*
O=C1C2C3C=CC(CNS(=O)(=O)c4ccccc4)(O3)C2C(=O)N1c1ccc(Cl)cc1 (configuration not stated)	-9%	10µM*	-2%	79µM*
COc1ccc(N2CCN(C(=O)c3c(C)oc4ncnc(N5CCCCC5)c34)CC2)cc1	-3%	16%	-5%	16%

High-throughput results as filed in PubChem BioAssay.
